Source: ChEMBL document CHEMBL3988442, “University of Dundee, Small-Polar-MMV Screening Library” (2021)
For some assays here: Results with a measured potency or affinity are listed apart.

Key:
Parameters in all cases: scale not given: direction of the effect not stated beside the values
[1] = target: Protein translocase subunit SecA (Escherichia coli (strain K12)) (UniProt P10408); assay: Assay to Identify E. coli SecA ATPase Inhibitors; assay type: functional; details: 30 µM
[2] = target: T1, Ubiquitin-activating enzyme e1, putative (Leishmania donovani (strain BPK282A1)) (UniProt E9BSI1); assay: Leishmania donovani Ubiquitin Activating Enzyme (LdE1); assay type: functional; details: 30 µM
T1 sequence (whole entry): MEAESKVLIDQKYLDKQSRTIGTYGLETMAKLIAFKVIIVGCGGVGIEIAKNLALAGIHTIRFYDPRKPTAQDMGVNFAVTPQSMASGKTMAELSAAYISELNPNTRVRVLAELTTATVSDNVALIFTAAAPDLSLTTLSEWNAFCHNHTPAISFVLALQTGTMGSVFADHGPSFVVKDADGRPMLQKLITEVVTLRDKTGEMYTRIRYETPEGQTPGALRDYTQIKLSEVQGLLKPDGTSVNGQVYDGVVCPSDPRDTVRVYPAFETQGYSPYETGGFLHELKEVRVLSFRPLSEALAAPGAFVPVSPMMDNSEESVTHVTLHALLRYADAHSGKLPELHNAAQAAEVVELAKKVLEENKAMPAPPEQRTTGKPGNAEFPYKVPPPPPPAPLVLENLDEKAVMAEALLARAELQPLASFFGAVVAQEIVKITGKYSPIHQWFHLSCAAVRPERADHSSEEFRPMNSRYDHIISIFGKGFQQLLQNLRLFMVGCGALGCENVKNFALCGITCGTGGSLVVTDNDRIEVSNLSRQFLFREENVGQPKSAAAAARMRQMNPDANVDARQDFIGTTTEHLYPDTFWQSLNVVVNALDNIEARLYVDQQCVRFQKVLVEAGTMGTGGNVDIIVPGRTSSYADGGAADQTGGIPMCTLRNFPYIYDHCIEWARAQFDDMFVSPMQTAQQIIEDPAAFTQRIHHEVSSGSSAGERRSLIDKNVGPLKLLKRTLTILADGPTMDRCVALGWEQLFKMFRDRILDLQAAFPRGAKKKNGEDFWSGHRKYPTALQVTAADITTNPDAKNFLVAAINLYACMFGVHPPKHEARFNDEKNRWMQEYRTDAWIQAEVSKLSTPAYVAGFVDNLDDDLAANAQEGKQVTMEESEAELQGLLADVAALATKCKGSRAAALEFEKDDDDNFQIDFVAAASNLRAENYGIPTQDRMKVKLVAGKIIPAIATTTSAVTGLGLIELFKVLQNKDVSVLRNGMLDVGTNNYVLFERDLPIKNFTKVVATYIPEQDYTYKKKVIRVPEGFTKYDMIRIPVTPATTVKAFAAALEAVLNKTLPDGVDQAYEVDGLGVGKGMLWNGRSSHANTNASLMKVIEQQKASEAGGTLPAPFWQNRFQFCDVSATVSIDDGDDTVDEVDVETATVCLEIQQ

[3] = target: AMP-activated protein kinase, AMPK (Homo sapiens) (UniProt P54646+O43741+P54619+Q9UGJ0+Q9Y478+Q13131+Q9UGI9); assay: AMP-dependent Kinase enzyme assay. An in vitro enzyme assay that detects ADP turnover that is directly proportional to AMPK activity. This uses naive AMPK that is activated during the assay with MK-8722; assay type: functional; details: 30 µM
[4] = target: Sialic acid-binding Ig-like lectin 9 (Homo sapiens) (UniProt Q9Y336); assay: Hs-Siglec9 ALPHAscreen SOP 20170721; details: 10 µM
Trypanosoma cruzi = assay: Trypanosoma cruzi phosphomannomutase and mannose-1-phosphate guanylyltransferase assay; assay type: functional; details: 10 µM
[5] = target: T2, Arginase-2, mitochondrial (Homo sapiens) (UniProt P78540); assay: in vitro enzyme assay to detect the production of urea directly proportional to the activity of Arginase II; assay type: functional; details: 33.3 µM; also: in the data most compounds retested in dose-response had high values
T2 sequence (whole entry): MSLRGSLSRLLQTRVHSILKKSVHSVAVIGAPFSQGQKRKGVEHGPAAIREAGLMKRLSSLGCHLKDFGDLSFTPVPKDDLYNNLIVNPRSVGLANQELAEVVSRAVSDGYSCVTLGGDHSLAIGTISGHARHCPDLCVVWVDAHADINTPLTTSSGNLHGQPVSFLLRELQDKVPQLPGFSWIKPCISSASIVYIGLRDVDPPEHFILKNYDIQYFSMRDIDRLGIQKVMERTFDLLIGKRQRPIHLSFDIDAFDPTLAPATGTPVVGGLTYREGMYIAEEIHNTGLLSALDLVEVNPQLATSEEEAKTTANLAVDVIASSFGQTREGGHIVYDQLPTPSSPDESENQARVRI

[6] = target: T3, Proteasome subunit beta (Trypanosoma cruzi) (UniProt O96673); assay: Trypanosoma cruzi proteasome chymotrypsin-like activity (TcProtChymo) assay.; also: in the data most compounds retested in dose-response had high values; assay type: functional; details: 9.37 µM
T3 sequence (whole entry): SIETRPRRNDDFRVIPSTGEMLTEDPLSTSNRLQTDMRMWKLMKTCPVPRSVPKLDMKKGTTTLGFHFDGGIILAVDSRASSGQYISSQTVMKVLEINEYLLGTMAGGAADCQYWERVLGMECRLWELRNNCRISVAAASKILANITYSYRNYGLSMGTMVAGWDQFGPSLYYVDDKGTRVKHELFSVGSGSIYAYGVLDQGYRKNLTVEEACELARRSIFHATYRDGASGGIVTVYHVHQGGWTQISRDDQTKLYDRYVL

Homo sapiens = species on record: Homo sapiens; assay: To identify inhibition of the IFN signalling (Jak-Stat) pathway via expression of an eGFP reporter gene under the control of an IFN-stimulated response element (ISRE) containing MxA promoter.; assay type: functional; details: 30 µM
[7] = target: T4, Tyrosyl-tRNA synthetase, putative (Trypanosoma cruzi (strain CL Brener)) (UniProt Q4DSP6); assay: Trypanosoma cruzi tyrosyl tRNA synthetase (TcYRS) _High Tyrosine SOP; assay type: functional; details: 30 µM; also: in the data most compounds retested in dose-response had high values
T4 sequence (whole entry): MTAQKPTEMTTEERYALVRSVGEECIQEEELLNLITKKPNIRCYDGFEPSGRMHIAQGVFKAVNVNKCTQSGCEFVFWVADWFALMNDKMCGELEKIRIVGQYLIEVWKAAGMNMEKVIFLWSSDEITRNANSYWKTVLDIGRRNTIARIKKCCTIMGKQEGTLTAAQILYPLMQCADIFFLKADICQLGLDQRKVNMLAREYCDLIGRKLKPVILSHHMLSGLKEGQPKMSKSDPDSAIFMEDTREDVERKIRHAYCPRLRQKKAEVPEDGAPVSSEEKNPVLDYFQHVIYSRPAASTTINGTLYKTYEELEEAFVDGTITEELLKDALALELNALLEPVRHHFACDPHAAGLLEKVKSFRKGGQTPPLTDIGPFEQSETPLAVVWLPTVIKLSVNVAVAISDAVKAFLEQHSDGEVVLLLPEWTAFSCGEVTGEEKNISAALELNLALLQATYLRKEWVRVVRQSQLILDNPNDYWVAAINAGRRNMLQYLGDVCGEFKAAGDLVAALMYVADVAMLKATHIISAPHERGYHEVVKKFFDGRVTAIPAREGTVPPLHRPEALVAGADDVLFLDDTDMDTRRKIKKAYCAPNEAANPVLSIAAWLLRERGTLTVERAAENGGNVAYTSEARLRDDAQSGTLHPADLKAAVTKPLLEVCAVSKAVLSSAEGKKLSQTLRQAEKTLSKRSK

[8] = target: T4, Tyrosyl-tRNA synthetase, putative (Trypanosoma cruzi (strain CL Brener)); assay: Trypanosoma cruzi tyrosyl tRNA synthetase (TcYRS) SOP; assay type: functional; details: 30 µM
[9] = target: Chromo domain-containing protein 1 (Saccharomyces cerevisiae (strain ATCC 204508 / S288c) (Baker's yeast)) (UniProt P32657); assay: ScCHD-1 Enzyme Inhibition Assay; assay type: functional; details: 30 µM; also: in the data most compounds retested in dose-response had high values
Chromo domain-containing protein 1 (Saccharomyces cerevisiae (strain ATCC 204508 / S288c) (Baker's yeast)), sequence (P32657 whole entry, the tested form may be a part): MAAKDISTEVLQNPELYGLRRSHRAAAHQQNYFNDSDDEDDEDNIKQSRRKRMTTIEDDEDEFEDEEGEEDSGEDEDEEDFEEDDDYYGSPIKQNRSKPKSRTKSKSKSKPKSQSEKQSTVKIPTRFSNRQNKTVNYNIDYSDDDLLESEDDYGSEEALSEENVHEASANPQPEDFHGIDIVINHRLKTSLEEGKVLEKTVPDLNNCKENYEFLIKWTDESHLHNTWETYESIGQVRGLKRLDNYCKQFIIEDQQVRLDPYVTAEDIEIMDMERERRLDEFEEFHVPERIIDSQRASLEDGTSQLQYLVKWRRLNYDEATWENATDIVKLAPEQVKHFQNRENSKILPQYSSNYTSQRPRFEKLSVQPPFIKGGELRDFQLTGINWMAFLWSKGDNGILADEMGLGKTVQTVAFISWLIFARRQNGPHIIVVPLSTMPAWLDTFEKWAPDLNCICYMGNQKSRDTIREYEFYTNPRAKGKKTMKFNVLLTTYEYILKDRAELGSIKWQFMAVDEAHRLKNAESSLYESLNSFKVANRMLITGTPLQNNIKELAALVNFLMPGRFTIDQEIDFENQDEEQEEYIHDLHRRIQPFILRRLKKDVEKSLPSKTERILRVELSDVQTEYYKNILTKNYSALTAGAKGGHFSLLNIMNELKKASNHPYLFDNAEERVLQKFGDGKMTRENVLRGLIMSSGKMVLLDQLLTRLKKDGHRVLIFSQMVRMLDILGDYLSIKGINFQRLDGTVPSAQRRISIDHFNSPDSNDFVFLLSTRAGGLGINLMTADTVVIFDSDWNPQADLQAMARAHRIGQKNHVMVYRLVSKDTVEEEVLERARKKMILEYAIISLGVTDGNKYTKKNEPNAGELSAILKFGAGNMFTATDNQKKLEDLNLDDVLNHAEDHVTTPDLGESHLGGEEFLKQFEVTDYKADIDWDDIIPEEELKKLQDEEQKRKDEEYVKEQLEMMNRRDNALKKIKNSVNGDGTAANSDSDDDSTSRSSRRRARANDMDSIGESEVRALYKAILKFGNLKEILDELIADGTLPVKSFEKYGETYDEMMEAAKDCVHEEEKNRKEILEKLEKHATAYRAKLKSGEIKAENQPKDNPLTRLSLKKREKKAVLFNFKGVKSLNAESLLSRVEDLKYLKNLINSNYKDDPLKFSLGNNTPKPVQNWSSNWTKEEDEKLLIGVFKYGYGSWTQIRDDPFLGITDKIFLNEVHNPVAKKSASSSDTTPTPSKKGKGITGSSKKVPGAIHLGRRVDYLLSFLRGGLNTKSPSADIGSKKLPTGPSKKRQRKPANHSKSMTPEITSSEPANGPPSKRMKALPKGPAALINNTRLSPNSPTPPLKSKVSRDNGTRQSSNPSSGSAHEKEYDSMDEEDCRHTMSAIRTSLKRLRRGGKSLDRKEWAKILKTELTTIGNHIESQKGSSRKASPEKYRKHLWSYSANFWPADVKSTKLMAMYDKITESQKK

Protein translocase subunit SecA (Escherichia coli (strain K12)), sequence (P10408 whole entry): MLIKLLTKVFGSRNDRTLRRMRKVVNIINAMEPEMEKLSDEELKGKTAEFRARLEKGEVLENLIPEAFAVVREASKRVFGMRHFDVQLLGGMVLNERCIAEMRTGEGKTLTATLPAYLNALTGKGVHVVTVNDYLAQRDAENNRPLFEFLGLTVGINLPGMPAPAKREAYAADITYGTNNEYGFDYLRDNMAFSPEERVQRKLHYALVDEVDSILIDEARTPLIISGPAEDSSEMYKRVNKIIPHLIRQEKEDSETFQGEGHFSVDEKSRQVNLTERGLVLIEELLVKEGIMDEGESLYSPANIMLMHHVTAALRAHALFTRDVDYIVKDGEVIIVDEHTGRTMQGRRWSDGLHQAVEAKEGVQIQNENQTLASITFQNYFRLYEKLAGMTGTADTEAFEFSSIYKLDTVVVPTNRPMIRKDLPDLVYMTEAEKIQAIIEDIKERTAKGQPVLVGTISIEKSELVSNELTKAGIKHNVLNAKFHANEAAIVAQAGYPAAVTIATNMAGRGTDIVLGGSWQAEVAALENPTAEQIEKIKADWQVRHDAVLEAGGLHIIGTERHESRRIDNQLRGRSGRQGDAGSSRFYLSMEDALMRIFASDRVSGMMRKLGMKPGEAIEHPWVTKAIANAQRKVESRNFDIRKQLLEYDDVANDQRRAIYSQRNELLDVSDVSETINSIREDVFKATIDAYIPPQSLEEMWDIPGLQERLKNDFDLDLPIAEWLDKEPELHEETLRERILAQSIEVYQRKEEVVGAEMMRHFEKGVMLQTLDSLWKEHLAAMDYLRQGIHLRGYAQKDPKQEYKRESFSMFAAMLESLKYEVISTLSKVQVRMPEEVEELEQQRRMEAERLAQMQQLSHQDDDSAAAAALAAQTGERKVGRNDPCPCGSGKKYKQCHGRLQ
Sialic acid-binding Ig-like lectin 9 (Homo sapiens), sequence (Q9Y336 whole entry): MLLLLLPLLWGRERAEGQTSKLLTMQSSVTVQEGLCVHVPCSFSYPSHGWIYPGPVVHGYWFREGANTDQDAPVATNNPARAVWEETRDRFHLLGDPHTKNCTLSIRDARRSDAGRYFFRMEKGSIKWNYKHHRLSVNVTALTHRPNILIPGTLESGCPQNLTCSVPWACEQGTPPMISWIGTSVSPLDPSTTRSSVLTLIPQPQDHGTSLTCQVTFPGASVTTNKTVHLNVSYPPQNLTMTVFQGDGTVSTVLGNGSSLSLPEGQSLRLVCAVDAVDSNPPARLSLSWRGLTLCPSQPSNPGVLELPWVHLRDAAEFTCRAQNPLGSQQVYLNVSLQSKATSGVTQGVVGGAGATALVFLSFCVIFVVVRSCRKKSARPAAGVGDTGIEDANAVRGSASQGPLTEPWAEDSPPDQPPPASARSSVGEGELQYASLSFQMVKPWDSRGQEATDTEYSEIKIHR

Row | Structure (SMILES) | Percent Effect [1] | Percent Effect [2] | Percent Effect [3] | Percent Effect [4] | Percent Effect (Trypanosoma cruzi) | Percent Effect [5] | Percent Effect [6] | Percent Effect (Homo sapiens) | Percent Effect [7] | Percent Effect [8] | Percent Effect [9]
1 | O=C(C1CC1)N1CCN(Cc2coc(-c3ccc(Cl)cc3)n2)CC1 | -5.03% | -7.79% | 1.6% | 13.9% | 8.8% | -1.42% | -3.38% | 43% | 3.88% | 0% | -5.59%
2 | Cc1ccc(C(NC(=O)[C@H]2CC[C@@H](O)CC2)c2cccnc2)cc1C (stereo partly specified) | -7.06% | 5.33% | 2.02% | 2.58% | -1.07% | 4.17% | 8.2% | -9.12% | 0.546% | 8.64% | -6.38%
3 | CC(C)c1nn(C)c(N(C)C)c1CNCCC(=O)N(C)C | -2.63% | 0% | -11.4% | -2.27% | 2.15% | 0.719% | 5.16% | -16.3% | -0.493% | 3.7% | 0.33%
4 | CN(Cc1cnn(C)c1)C(=O)NC1CCC(O)CC1 (stereo unspecified) | -2.67% | 4.17% | -6.32% | 15.8% | 2.82% | 9.71% | 13% | -3.51% | 0% | 2.56% | -2.95%
5 | COCCNC(=O)Nc1ccc(-n2cncn2)c(F)c1 | -6.54% | 0% | -12.8% | 0.712% | -4.7% | 0% | 4.51% | 28.2% | 2.45% | 0% | -7.16%
6 | Cc1nc(CN2CCCC2c2ccsc2)nc2ccccc12 (stereo unspecified) | -1.18% | -16.5% | 3.32% | 2.94% | 4% | 7.1% | 13.6% | 23.7% | 9.38% | 27.9% | 4.99%
7 | CC(=O)c1ccc(N2CCCC(CO)(CCOc3ccccc3)C2)nc1 (stereo unspecified) | -1.73% | 10.4% | 4.96% | 15.7% | 6.39% | -22.1% | 19.5% | 65.7% | 5.38% | 16.1% | -2.3%
8 | Cc1noc(C2CCCN(C(=O)c3ccc(Br)cc3F)C2)n1 (stereo unspecified) | -5.32% | 10.4% | 2.06% | 2.58% | 6.95% | 2.74% | 6.87% | -5.04% | 1.91% | 18.8% | -19.5%
9 | CNC(=O)c1ccc(C(=O)N2CCCC2c2cnn(C)c2)cn1 (stereo unspecified) | -3.23% | 7.89% | -6.87% | 5.79% | 3.08% | -2.88% | 9.05% | -13.2% | 5.42% | 6.17% | -6.61%
10 | Cc1c(C(=O)NCC2CCCO2)nnn1-c1cccc2c1CCN(C)C2 (stereo unspecified) | -7.71% | 2.63% | -11.9% | -4.47% | -1.27% | 2.37% | 6.42% | 27.2% | -1.06% | -2.6% | 88%
11 | Cc1nnc(CN2CCN(CCOc3ccccc3C#N)CC2)n1C | -5% | 13.2% | -7.44% | 8.94% | 5.7% | 1.44% | 7.87% | 5.78% | 3.45% | 16.1% | -3.26%
12 | COc1cccc2c1ccn2CCC(=O)NCCCC(=O)O | -1.03% | 20% | 1.22% | -4.11% | -4.32% | -2.99% | 13.5% | -6.02% | 5.29% | 5.13% | -9.24%
13 | Fc1cnc(N2CCC3(COCc4cnc(NCC5CC5)nc43)C2)nc1 (stereo unspecified) | 2.14% | -2.74% | 27.5% | 4.49% | -1.59% | 2.4% | 4.88% | -6.32% | 1.04% | 3.7% | 2.6%
14 | CC(=O)N1CCCN(C(=O)CCc2c(C)noc2C)CC1 | -5.5% | 18.4% | -6.52% | -3.87% | 3.95% | 0.766% | 9.52% | 9.31% | 8.33% | 19.5% | -11.2%
15 | Cc1cc(C)n(CC2CCCN2Cc2c(C)noc2C)n1 (stereo unspecified) | -2.91% | -2.7% | 33.8% | 8.4% | 6.51% | -0.802% | 5.59% | 9.49% | 2.46% | 11.1% | -10.7%
16 | c1cnc2c(c1)cc(C1CCOCC1)n2CCN1CCOCC1 | -3.29% | 14.9% | 13.1% | -5.49% | 0.79% | -1.62% | 12.5% | 4.82% | 3.23% | 11.7% | -12.6%
